Pf growth 48h: P. falciparum growth inhibition at 48 hours (one generation) | hit rate 5.9% among 310,000 | P. falciparum luciferase growth in erythrocytes, 48 h | Potency, µM (doses to about 28.7 µM), for inactives: top-dose activity change, negative = inhibition, most hits filed as inhibitors; further: potency means the concentration at half of the fitted maximal effect; on the % scale 0 is the no-effect control and ±100 the full control effect
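In quantitative HTS format, infected erythrocytes bearing luciferase-reporter parasites were treated for a single generation at 37 C. Luminescence after adding detection reagent served as the growth measure.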
Sm TGR inh: blocks Schistosoma mansoni thioredoxin glutathione reductase; Q962Y6; purified TGR, DTNB reduction, TNB absorbance 405 nm; Potency, µM (titrated, usually from 114 µM), for the others: top-dose activity change, negative = inhibition, usual class: inhibitors; hit rate 3% among 360,000; AID 485364; further: potency means the concentration at half of the fitted maximal effect; on the % scale 0 is the no-effect control and ±100 the full control effect; nearly all actives have a fitted effect of over 60% in size
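Kinetic colorimetric format: TGR-catalysed, NADPH-driven DTNB reduction monitored via TNB absorbance. Enzyme dispensed at 20 nM; compound exposure 15 min at room temperature before reaction start.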
NS1 function inh: blocks influenza NS1 protein function | Potency, µM (titrated, usually from 46.1 µM), inactives show at the top dose activity, positive = more growth | hit rate 0.4% among 270,000 | AID 2326; calls by dose curve; further: potency means the concentration at half of the fitted maximal effect; actives are rising curves; nearly all actives have a fitted effect of over 50% in size
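A cell-based growth assay was used: compounds that relieve NS1-induced slow growth of budding yeast raise OD600. Assay medium was yeast nitrogen base with ammonium sulphate and -URA supplement, pH 6.0, with 2% galactose.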
CHX counter: counter-screen for Shiga toxin inhibitors: cycloheximide protein synthesis inhibition | cell reporter, cycloheximide protein synthesis inhibition counterscreen | max response, % | hit rate 12% among 300,000 | AID 2314; in the data active means max response mostly above about 13%, no sharp cut-off; inactive means mostly below about 14%; further: read at 38.3 µM for the half of the compounds with a filed dose; 0% is about no effect
Shiga toxin inh: blocks Shiga toxin action in Vero cells. Vero cells, Shiga toxin protein synthesis inhibition reporter. hit rate 9.2% among 290,000. inhibition, % at 38.7 µM; in the data active means inhibition mostly above about 28%, no sharp cut-off; inactive means mostly below about 43%; further: 0% is about no effect
Pf growth 96h: inhibits malaria parasite growth, 96 h; P. falciparum luciferase reporter growth, 96 h; Potency, µM (doses to about 28.7 µM), for inactives: top-dose activity change, negative = inhibition, usual class: inhibitors; hit rate 6.9% among 320,000; further: potency means the concentration at half of the fitted maximal effect; on the % scale 0 is the no-effect control and ±100 the full control effect
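Luminescence readout: decreased luciferase signal marks inhibited growth of reporter-expressing P. falciparum in infected red cells (2% hematocrit, 0.05% parasitemia final), exposed to compound two generations (96 h, 37 C, 5% CO2).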
The depositor's hits bear a star; i = inactive; ? = inconclusive; / = not tested or not shown; [ ] = another dose, or the depositor's remark. In the library only some 21% were active in any assay of this set; here they are far more common. Unless noted, the call rests on the fitted dose curve; in most records, active means well fitted curve in the direction sought with a large enough effect; inconclusive means small, poorly fitted or top-dose-only effect, or another doubt; inactive means no such curve, though single readings can be large; an effect the other way counts as inactive or inconclusive.

SMILES	Pf growth 48h	Sm TGR inh	NS1 function inh	CHX counter	Shiga toxin inh	Pf growth 96h
CCc1c(C(=O)NNC(=S)Nc2ccc(S(=O)(=O)Nc3ncccn3)cc2)csc1C	-2%	8%	13%	-3	9	?
Cc1ccc(C(=O)N/N=C(/CC(=O)c2cccs2)C(F)(F)F)cc1	16%	-19%	5%	23*	-3	-19%
O=C(Nc1ccc(Cl)cc1Cl)c1ccc(Br)o1	42%	-12%	-35%	44*	78*	?
O=C(CNC(=O)c1ccco1)N/N=C/c1ccccc1[N+](=O)[O-]	8%	-2%	/	11	33	0.93µM*
Cc1cccc(OCC(=O)Nc2ccccc2-c2ccccc2)c1	3%	3%	9%	-1	0	0%
CN(C)CCCOC(=O)c1cc2ccccc2o1	2.6µM*	?	5%	1	-3	?
O=C(c1cc2ccccc2o1)N1CCN(C/C=C/c2ccccc2)CC1	-19%	-2%	-33%	-3	-10	?
Cc1cccc(NC(=S)N/N=C2/CCCCc3ccccc32)c1	?	-1%	?	-5	-5	?
Cc1ccc(C(=O)N2CCN(S(=O)(=O)c3sc(C(=O)O)c(C)c3C(=O)O)CC2)s1	-17%	2%	/	/	/	27%
Cc1ccc(NC(=O)NCCCN2CCCC2=O)cc1C	44%	1%	1%	11	33	140%
CCCCN(CC)S(=O)(=O)c1ccc2c(c1)n(C)c(=O)c(=O)n2C	-3%	-1%	2%	-3	-7	13%
COc1ccccc1C(=O)O/N=C(\N)c1ccc(Cl)cc1	99%	-9%	-50%	52*	90*	151%
COc1cc(C(=O)Nc2cc(C)c(OCC(=O)N3CCOCC3)c(C)c2)cc(OC)c1OC	?	4%	-1%	9	12	13µM*
COc1cc2nc(SCC(=O)Nc3cccc(C)c3)n3nc(-c4ccccc4)nc3c2cc1OC	/	-7%	/	/	/	/
CC(C)N(C(=S)Nc1cccc(S(=O)(=O)N(C)C)c1)c1ccccc1	-1%	11µM*	-2%	-2	-7	8%
OCC(O)/C=N/Nc1nc2ccccc2s1 (stereo unspecified)	69%	-2%	/	6	48*	?
Cc1nc2sc3c(c2c(=N)n1N)CCCC3	-2%	8%	-6%	-3	2	10µM*
COc1cc(OC)c(OC)cc1CNCCCSc1nnnn1C	/	-13%	/	/	/	/
Cc1nc(C)c(C(=O)N/N=C/c2c[nH]c3ccccc23)s1	-1%	-10%	0%	15	-5	/
COc1ccc(-n2cnc3sc4c(c3c2=O)CCCC4)cc1	29%	0%	-2%	25	72*	-13%
CSCC[C@H](N)C(=O)N1CCC(C(=O)N[C@@H](C)C(=O)NCc2ccc(F)cc2)CC1	30%	0%	-16%	-4	-3	34%
Cc1ccc(-n2c(=O)[nH]c3ccc(Br)cc3c2=O)cc1	/	2%	/	/	/	/
COc1cccc(CN(C)C(=O)c2cc(-c3ccc(OC)c(OC)c3)nc3ccccc23)c1	27%	0%	5%	-2	-18	-23%
Cc1ccc(S(=O)(=O)n2cc(-c3ccccc3)c3ccccc32)cc1	2.6µM*	2%	/	/	/	?
COc1ccc(-c2nc3n(n2)C(c2ccccc2F)C(C(=O)Nc2cccnc2)=C(C)N3)cc1OC (stereo unspecified)	/	9%	/	/	/	/
SMILES	Pf growth 48h	Sm TGR inh	NS1 function inh	CHX counter	Shiga toxin inh	Pf growth 96h
CCN(CC)S(=O)(=O)c1ccc(/C=C/C(=O)Nc2ccc(F)c(F)c2F)cc1	9.3µM*	-4%	2%	36*	38*	?
CC(=O)Nc1ccc(S(=O)(=O)N2CCSC2c2ccc(C)cc2)cc1 (stereo unspecified)	-2%	2%	?	-3	-13	4%
O=C(Nc1ccc(F)cc1F)c1ccc(-n2cccn2)nc1	39%	5%	/	16*	18	20%
CC(C)(C)Nc1nc(OCC(F)(F)F)nc(OCC(F)(F)F)n1	37%	8%	-1%	13*	31*	?
CCOC(=O)N1CCN(C(=O)COc2ccccc2[N+](=O)[O-])CC1	6%	-1%	/	10	-11	0%
Cc1ccc(S(=O)(=O)N(C)Cc2nc(-c3ccccc3)oc2C)cc1	/	12%	/	/	/	/
NC(=O)c1c(/N=C/c2cccnc2)sc2c1CCCC2	0%	0%	-6%	25*	47*	45%
CCOC(=O)c1cnc2c([N+](=O)[O-])cnn2c1C	12%[5.75 µM]	-13%	/	7	-3	-29%
COc1ccc(OCC(=O)NCc2ccc3c(c2)CCN3C(=O)c2ccccc2)cc1	/	-4%	/	/	/	/
Cc1nc2nc(SCC(=O)N3CCOCC3)nn2c(C)c1Cc1c(F)cccc1Cl	3.7µM*	2%	-1%	13	-16	31%
Cn1cc(Cl)c(/C(N)=N/OC(=O)c2ccccc2C(F)(F)F)n1	117%	-12%	-17%	50*	91*	58%
CCc1c(C)nc2cc(-c3ccccc3)[nH]n2c1=O	?	-15%	5%	34*	35*	?
COc1ccc(Nc2nc(N)nc(COc3ccc(OC)cc3)n2)cc1	0%	13%	8%	-2	1	40%
CN(CCCC(=O)Nc1ccccc1F)S(=O)(=O)c1ccc(F)cc1	0%	-22%	15%	-5	2	2%
Cc1ccccc1C(=O)Nc1nnc(S(=O)(=O)N(C)Cc2ccco2)s1	38%	3.2µM*	8%	14	6	?
Cc1cccc(N2CCN(C(=O)Cn3c(C)c4cnn(-c5ccccc5)c(=O)c4c3C)CC2)c1C	/	6%	/	/	/	/
COc1ccc(C2/C=C\CN(S(=O)(=O)c3ccc(C)cc3)CC(=O)N2Cc2ccc(F)cc2)cc1 (stereo unspecified)	?	5%	10%	-2	2	?
C(=Nc1cccc2c(N=Cc3ccco3)cccc12)c1ccco1	2%	-30%	/	17	47*	-23%
CC(C)(C)OC(=O)N1CCC(c2c(C(=O)NCc3ccco3)cnn2-c2ccccc2)CC1	/	-9%	/	/	/	/
N#C/C(=C\c1ccc(OCc2ccc(Br)cc2)cc1)C(=O)Nc1cccc(C(=O)O)c1	13%	-2%	-65%	23*	95*	81%
CCCc1cc(=O)[nH]c2nnc(SCCC(C)C)n12	/	12%	/	/	/	/
CN1CCc2c(sc(NC(=O)C3CCCCC3)c2C(N)=O)C1	8%	-1%	-1%	-1	14	-7%
CCOC(=O)C1CCN(S(=O)(=O)c2ccc(NC(C)=O)c(Cl)c2)CC1	48%	10%	0%	-1	-14	48%
